± gives the standard deviation of the averaged measurements. Over roughly 33,000 sequences, “E-score (rank enrichment, -0.5 to 0.5)” has its median near -0.0068; the highest 2% begin near 0.24. What follows is part of a selection rich in the highest values, with near analogues and random picks from the rest.

This assay has as its system muMax20 (Max(13-93) K31hArg/K57hArg, M65Nle). In words: PBM 8-mer E-score (E-score (rank enrichment, -0.5 to 0.5)); higher = stronger preferential binding. The procedure:
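Protein binding microarray (universal PBM chip covering all 10-mers in fixed probe flanks) with chemically synthesized human Max(13-93) bHLH-LZ analogs (not full-length Max) bearing noncanonical residues (hArg, Tha, Aib, Nle at 65) and aromatic Cys staples. Read-out per 8-mer (and its reverse complement): E-score (rank-based enrichment, -0.5 to 0.5) and Z-score of median probe intensity.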
With TCAAGGGA, the “PBM 8-mer E-score” value was -0.065 ± 0.048. Under GGATGGGA stands 0.00739 ± 0.13; under ATATAACG, 0.269 ± 0.044. The result for CAATGTGA reads 0.148 ± 0.0073. Take CACGTGCA: the “PBM 8-mer E-score” value turned out to be 0.451 ± 0.049. Under CCCGTCTC stands -0.0114 ± 0.0032; under CGCATAAC, 0.153 ± 0.039; under AAATAATC, 0.0578 ± 0.046. Consider ACATAATG, for which the “PBM 8-mer E-score” value was 0.231 ± 0.099. Under GAATAAAA stands 0.0698 ± 0.033; under CTGTGGTA, 0.0865 ± 0.061; under CGACGTGC, -0.0517 ± 0.017. Under CACGCGTG stands 0.314 ± 0.11. In the case of ACACATCT, the “PBM 8-mer E-score” value came out at 0.11 ± 0.072. The result for ATGCCCAC reads 0.164 ± 0.033; that for ATTATACG, 0.0459 ± 0.063. Regarding ATTTGTCA, the “PBM 8-mer E-score” value stood at 0.123 ± 0.0081. Under CCCGAACC stands -0.159 ± 0.21. The result for CTGTAGAA reads 0.031 ± 0.018; that for ACAAAACG, 0.187 ± 0.013; that for TCCGCACA, -0.187 ± 0.04. Turning to AACAGACG, the “PBM 8-mer E-score” value amounted to -0.142 ± 0.096. Under CCTAAGAC stands 0.0353 ± 0.033. Under ACCTATGA stands -0.136 ± 0.034; under GAAAAACA, 0.16 ± 0.037; under ATATCACA, 0.117 ± 0.14.

As to GCCTCGAC, the “PBM 8-mer E-score” value worked out at -0.225 ± 0.022.

As to AAATTGTA, the “PBM 8-mer E-score” value is 0.282 ± 0.017.

On to GGGGGTGA, for which the “PBM 8-mer E-score” value was -0.107 ± 0.1. Under TGGAGACA stands -0.0387 ± 0.082; under GTATAAGA, 0.138 ± 0.044. As to CAAACCTA, the “PBM 8-mer E-score” value is 0.125 ± 0.027. Under AGAAACCC stands 0.0541 ± 0.034. Take CCAGAAAC: the “PBM 8-mer E-score” value was -0.112 ± 0.092.

Consider ACGTGTAT, for which the “PBM 8-mer E-score” value was determined as 0.386 ± 0.031. The result for AAGATACA reads 0.316 ± 0.024; that for AGTATACC, 0.077 ± 0.053; that for ATAACGTC, 0.121 ± 0.0034.

In the case of ACGTATTA, the “PBM 8-mer E-score” value was determined as 0.25 ± 0.076.

Regarding ACCGCGTC, the “PBM 8-mer E-score” value stood at -0.131 ± 0.011. Under ATAATAAT stands 0.205 ± 0.05.

Regarding TACGATAA, the “PBM 8-mer E-score” value is 0.247 ± 0.0037. Under CATGATAA stands 0.263 ± 0.034; under AAGTGTAA, -0.0103 ± 0.021.

AGGTGTTC: the “PBM 8-mer E-score” value is 0.157 ± 0.0061. The result for ATACATAG reads 0.181 ± 0.13; that for GCGTATTA, 0.117 ± 0.082; that for GATACGCC, -0.108 ± 0.043. Take CTTTCGGC: the “PBM 8-mer E-score” value turned out to be -0.149 ± 0.041. In the case of ATAAGAAA, the “PBM 8-mer E-score” value amounted to 0.141 ± 0.043. Regarding CCTTCGCG, the “PBM 8-mer E-score” value is -0.228 ± 0.019. As to GGCGGACA, the “PBM 8-mer E-score” value stood at -0.0909 ± 0.047. The result for ATCATAAG reads 0.19 ± 0.028; that for ACCGGTGG, -0.147 ± 0.06; that for ATTTATTA, 0.132 ± 0.06.

As for CAAAAACG, the “PBM 8-mer E-score” value was found to be 0.111 ± 0.068.

Regarding CAACTTGG, the “PBM 8-mer E-score” value was -0.0581 ± 0.1.

Regarding CACGTGAA, the “PBM 8-mer E-score” value amounted to 0.368 ± 0.099. The result for AACAATAA reads 0.247 ± 0.0054; that for CACCGGCA, -0.12 ± 0.023.

For the sequence GATAGTCA, the “PBM 8-mer E-score” value was 0.117 ± 0.051. CACATGGC: the “PBM 8-mer E-score” value stood at 0.269 ± 0.088.

For ATGAATAG, the “PBM 8-mer E-score” value stood at 0.172 ± 0.08. The result for GGCGCAAA reads -0.148 ± 0.17; that for CTGTAAAG, -0.0854 ± 0.0043; that for CTGTCACA, 0.00831 ± 0.13. As for CTTTCAAC, the “PBM 8-mer E-score” value was 0.0143 ± 0.071. Under ATAATCAG stands 0.32 ± 0.072; under TATTATCA, 0.161 ± 0.013.

On to ACGACTCA, for which the “PBM 8-mer E-score” value was -0.0769 ± 0.055.

Consider AATTGATA, for which the “PBM 8-mer E-score” value was determined as 0.232 ± 0.016. The result for CCTTAAGA reads 0.0233 ± 0.059.

For the sequence AAAAGGGT, the “PBM 8-mer E-score” value turned out to be 0.017 ± 0.098. Under CATATATA stands 0.271 ± 0.095. For the sequence ACCGCTAC, the “PBM 8-mer E-score” value is -0.215 ± 0.034. The result for CCACATGG reads 0.255 ± 0.11; that for AAACCGTC, -0.172 ± 0.074. In the case of ACATCACC, the “PBM 8-mer E-score” value was found to be -0.0768 ± 0.063.

Consider GACCCAAC, for which the “PBM 8-mer E-score” value stood at -0.034 ± 0.061. Turning to AAAAACGA, the “PBM 8-mer E-score” value came out at 0.297 ± 0.0076. Under AACGAATC stands 0.023 ± 0.089; under GAACGGGC, -0.0738 ± 0.11. As for ACGCTCGC, the “PBM 8-mer E-score” value stood at 0.0344 ± 0.16. Consider TGGTTACA, for which the “PBM 8-mer E-score” value is 0.0957 ± 0.036. Under ACTCTGAG stands -0.217 ± 0.068; under TGTAGTAA, 0.258 ± 0.033; under TACATATA, 0.238 ± 0.022.

In the case of ATGTTTAC, the “PBM 8-mer E-score” value worked out at 0.245 ± 0.073.

On to ACGACGCA, for which the “PBM 8-mer E-score” value worked out at 0.00737 ± 0.11.

GCCGTACA: the “PBM 8-mer E-score” value was 0.042 ± 0.14. The result for GTCCTGAA reads -0.111 ± 0.053.

For AAGCACGT, the “PBM 8-mer E-score” value worked out at 0.297 ± 0.12. Regarding TGTGTGAA, the “PBM 8-mer E-score” value is 0.183 ± 0.038. The result for AAATTGTT reads 0.136 ± 0.14.

CTTGTAAA: the “PBM 8-mer E-score” value was 0.217 ± 0.015. The result for ACTATGTG reads 0.109 ± 0.069; that for AAGCGGCG, -0.253 ± 0.0057. Consider GTCTTCCA, for which the “PBM 8-mer E-score” value stood at -0.0719 ± 0.098.

Consider ATGTCTAC, for which the “PBM 8-mer E-score” value is -0.0533 ± 0.013. The result for AACAAGTA reads 0.101 ± 0.0032.

For the origin of these results see the supplement of paper PMC12636033.
